These results are taken from PubChem BioAssay (EPA / NIEHS).

Records with an inconclusive call do not appear. Some compounds were tested as several samples or in several runs, with calls that do not always agree. Active and inactive are the calls of the source. Rule for the calls, unless noted: active = hit-call score of the fitted dose curve at least 0.9, where 1 is the maximum; inconclusive = response in the unintended direction; inactive = score below 0.9.

In the first experiment the target is Peroxisome proliferator-activated receptor gamma (Homo sapiens) (UniProt P37231). As to the kind of experiment: OT_PPARg_PPARgSRC1_0480: Odyssey Thera (OT) 8-hour Protein-Complementation Assay for Peroxisome Proliferator-activated Receptor Gamma / SRC-1 Co-activator (AID 2283387).
Chain of Peroxisome proliferator-activated receptor gamma (Homo sapiens) (P37231 whole entry, looked up): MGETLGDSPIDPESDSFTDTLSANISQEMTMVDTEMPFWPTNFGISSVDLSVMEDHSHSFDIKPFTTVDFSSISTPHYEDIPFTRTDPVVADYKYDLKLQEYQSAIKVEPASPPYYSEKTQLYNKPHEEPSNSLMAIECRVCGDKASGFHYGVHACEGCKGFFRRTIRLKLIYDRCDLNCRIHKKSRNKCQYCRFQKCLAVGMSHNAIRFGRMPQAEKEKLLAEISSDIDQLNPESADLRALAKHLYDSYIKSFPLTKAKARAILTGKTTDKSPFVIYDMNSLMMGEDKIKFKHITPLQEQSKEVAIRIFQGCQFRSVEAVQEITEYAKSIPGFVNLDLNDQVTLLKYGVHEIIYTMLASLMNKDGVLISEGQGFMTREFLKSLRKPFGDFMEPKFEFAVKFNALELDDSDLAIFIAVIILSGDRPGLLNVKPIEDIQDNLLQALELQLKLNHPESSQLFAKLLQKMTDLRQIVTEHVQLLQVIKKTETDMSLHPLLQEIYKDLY
Conditions: not given
In a few lines: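 Read-out: 488 nm N/C fluorescence ratio from complemented Venus YFP fragments, ≥350 cells per image, gain-of-signal fitted against DMSO baseline. Fusions of PPARg/SRC-1 with IFP1/IFP2 expressed transiently in HEK293T; compounds applied 8 h.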
Turning to `O=C(c1ccc(OCCN2CCCCC2)cc1)c1c(-c2ccc(O)cc2)sc2cc(O)ccc12`, the compound was classed as inactive.
On the same count and under the same terms, with `CCCCC(CC)COCCO` (stereo unspecified) the entry was “inactive”.
On the same count and under the same terms, the value for `CC(=O)C1C(=O)C=C(C)OC1=O` (stereo unspecified) was “inactive”; that for `FC(F)(F)c1ccc(Cl)c(Cl)c1` was “inactive”.
Take `C#C[C@]1(O)CC[C@H]2[C@@H]3CCc4cc(O)ccc4[C@H]3CC[C@@]21C`: the compound was classed as inactive.
For the compound `CCCCCC(=O)O[C@]1(C(C)=O)CC[C@H]2[C@@H]3CCC4=CC(=O)CC[C@]4(C)[C@H]3CC[C@@]21C`, the call was inactive.
The same measure, in the same setting: with `CC(=O)N(C)C` the entry was “inactive”; with `CC(=O)OC/C=C(C)/C=C/C=C(C)/C=C/C1=C(C)CCCC1(C)C`, “inactive”; with `c1coc(CNc2ncnc3nc[nH]c23)c1`, “inactive”.
On the same count and under the same terms, with `CC(=O)C1=C(C)[C@@H]2C[C@@]3(C1)[C@H](C)CC[C@H]3C2(C)C` the entry was “inactive”.
Same read-out and setting: the value for `COC(=O)C(C)Oc1ccc(Oc2ncc(C(F)(F)F)cc2Cl)cc1` (stereo unspecified) was “inactive”; that for `CC1=CCC(C(C)(C)O)CC1` (stereo unspecified) was “inactive”; that for `CCCCCCCCCCCCN1CCOCC1` was “inactive”.
With `Cc1cccc(O)c1`, the outcome was inactive.
As to `c1ccc(OCCOc2ccccc2)cc1`, the outcome was inactive.
On the same count and under the same terms, with `CCCCN(CCCC)CCCCCCN(CCCC)CCCC` the entry was “inactive”; with `COc1ccc2[nH]cc(CCNC(C)=O)c2c1`, “inactive”; with `CCCc1ccc(O)cc1`, “inactive”.
On to `OCC=Cc1ccccc1`, for which the call was inactive.
Still for that read-out and setting: the value for `CC/C(=C(\c1ccccc1)c1ccc(OCCN(C)C)cc1)c1ccccc1` was “inactive”.
As to `C=CC(O)CCCCC` (stereo unspecified), the compound was classed as inactive.
As for `CC(=O)c1ccc2ccccc2c1`, the call was inactive.
With `CCCCCCCCCOS(=O)(=O)O`, the outcome was inactive.
In the case of `C[C@]12CC[C@@H]3c4ccc(O)cc4CC[C@H]3[C@@H]1CC[C@@H]2O`, the call was inactive.
Turning to `O=c1cc(-c2ccc(O)cc2)oc2cc(O)cc(O)c12`, the call was inactive.
In the case of `CCCC[N+](C)(CCCC)CCCC`, the call was inactive.
The same measure, in the same setting: the value for `CC(C)(C)c1cccc(O)c1` was “inactive”.

The target is the same in the next experiment. As to the kind of experiment: OT_PPARg_PPARgSRC1_1440: Odyssey Thera (OT) 24-hour Protein-Complementation Assay for Peroxisome Proliferator-activated Receptor Gamma/ SRC-1 Co-activator (AID 2283388).
Conditions: not given
In a few lines:
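HEK293T transiently transfected with PPARg/SRC-1 split-Venus YFP fusions 48 h before dosing, then treated 24 h at 37C. Fixed cells imaged; nuclear/cytoplasmic 488 nm fluorescence ratio, gain of signal versus DMSO.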
Turning to `O=C(c1ccc(OCCN2CCCCC2)cc1)c1c(-c2ccc(O)cc2)sc2cc(O)ccc12`, the compound was called inactive.
The same measure, in the same setting: the value for `CCCCC(CC)COCCO` (stereo unspecified) was “inactive”; that for `CC(=O)C1C(=O)C=C(C)OC1=O` (stereo unspecified) was “inactive”.
For `FC(F)(F)c1ccc(Cl)c(Cl)c1`, the result was inactive.
For `C#C[C@]1(O)CC[C@H]2[C@@H]3CCc4cc(O)ccc4[C@H]3CC[C@@]21C`, the result was inactive.
Regarding `CCCCCC(=O)O[C@]1(C(C)=O)CC[C@H]2[C@@H]3CCC4=CC(=O)CC[C@]4(C)[C@H]3CC[C@@]21C`, the compound was classed as inactive.
`CC(=O)N(C)C`: the compound was classed as inactive.
On to `CC(=O)OC/C=C(C)/C=C/C=C(C)/C=C/C1=C(C)CCCC1(C)C`, for which the compound was called inactive.
Regarding `c1coc(CNc2ncnc3nc[nH]c23)c1`, the call was inactive.
Same read-out and setting: with `CC(=O)C1=C(C)[C@@H]2C[C@@]3(C1)[C@H](C)CC[C@H]3C2(C)C` the entry was “inactive”; with `CC(=O)OC(C)(C)C`, “inactive”.
Same read-out and setting: with `COC(=O)C(C)Oc1ccc(Oc2ncc(C(F)(F)F)cc2Cl)cc1` (stereo unspecified) the entry was “inactive”; with `CC1=CCC(C(C)(C)O)CC1` (stereo unspecified), “inactive”.
On the same count and under the same terms, the value for `CCCCCCCCCCCCN1CCOCC1` was “inactive”.
For `Cc1cccc(O)c1`, the result was inactive.
On the same count and under the same terms, the value for `c1ccc(OCCOc2ccccc2)cc1` was “inactive”; that for `CCCCN(CCCC)CCCCCCN(CCCC)CCCC` was “inactive”; that for `COc1ccc2[nH]cc(CCNC(C)=O)c2c1` was “inactive”.
`CCCCCCCCCCO[C@@H]1O[C@H](CO)[C@@H](O)[C@H](O)[C@H]1O`: the compound was called inactive.
For the compound `CCCc1ccc(O)cc1`, the result was inactive.
On to `c1ccc(Cc2ccccc2)cc1`, for which the result was inactive.
On to `OCC=Cc1ccccc1`, for which the outcome was inactive.
On the same count and under the same terms, the value for `NCCN1CCNCC1` was “inactive”; that for `CC/C(=C(\c1ccccc1)c1ccc(OCCN(C)C)cc1)c1ccccc1` was “inactive”.
As to `C=CC(O)CCCCC` (stereo unspecified), the compound was classed as inactive.
Regarding `CC(=O)c1ccc2ccccc2c1`, the compound was called inactive.
On the same count and under the same terms, with `CCCCCCCCCOS(=O)(=O)O` the entry was “inactive”; with `C[C@]12CC[C@@H]3c4ccc(O)cc4CC[C@H]3[C@@H]1CC[C@@H]2O`, “inactive”; with `O=c1cc(-c2ccc(O)cc2)oc2cc(O)cc(O)c12`, “inactive”.
Turning to `CCCC[N+](C)(CCCC)CCCC`, the compound was classed as inactive.
Same read-out and setting: with `CC(C)(C)c1cccc(O)c1` the entry was “inactive”.

Read-out in a further experiment: not listed separately
As to the kind of experiment: CEETOX_H295R_11DCORT: CeeTox H295R High-throughput Steroidogenesis Assay for 11-Deoxycortisol (11DCORT) (AID 2283432; active = hit-call score of the fitted dose curve at least 0.9, where 1 is the maximum; inactive = score below 0.9;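 for AC50: human adrenal H295R cells prestimulated with 10 µM forskolin for 48 h; 11-deoxycortisol secreted into the medium measured by LC-MS/MS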). Conditions: actives raise or lower the signal. In short, it runs like this: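 H295R cells; 10 uM forskolin prestim 48 h; compound in 0.1% DMSO 48 h; media extracted with MTBE; 11-deoxycortisol by LC-MS/MS, 7-point standard curve; gain/loss vs DMSO baseline; viability by MTT in same wells.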
In the case of `O=C(c1ccc(OCCN2CCCCC2)cc1)c1c(-c2ccc(O)cc2)sc2cc(O)ccc12`, the outcome was inactive.
The AC50 is the concentration at which the activity in the assay is half-maximal. On to `C#C[C@]1(O)CC[C@H]2[C@@H]3CCc4cc(O)ccc4[C@H]3CC[C@@]21C`, for which the AC50 is 0.364 µM (active).
With `CCCCCC(=O)O[C@]1(C(C)=O)CC[C@H]2[C@@H]3CCC4=CC(=O)CC[C@]4(C)[C@H]3CC[C@@]21C`, the half-maximal activity concentration (AC50) is 13.3 µM (active).
Turning to `OCCCO`, the call was inactive.
Consider `c1coc(CNc2ncnc3nc[nH]c23)c1`, for which the compound was classed as inactive.
For the compound `CC=CC(=O)C1=C(C)C=CCC1(C)C`, the compound was called inactive.
In the case of `CCCCCCCCCCCCN1CCOCC1`, the AC50 was 0.559 µM (active).
For `CC(=N[Si](C)(C)C)O[Si](C)(C)C`, the call was inactive.
The same measure, in the same setting: with `c1ccc(OCCOc2ccccc2)cc1` the entry was “inactive”; with `O=C(OCc1ccccc1)c1ccccc1O`, “inactive”.
In the case of `COc1ccc2[nH]cc(CCNC(C)=O)c2c1`, the concentration at half-maximal activity (AC50) was 44.5 µM (active).
With `CCCc1ccc(O)cc1`, the compound was called inactive.
For the compound `CC/C(=C(\c1ccccc1)c1ccc(OCCN(C)C)cc1)c1ccccc1`, the concentration at half-maximal activity (AC50) is 0.136 µM (active) and the compound was classed as inactive.
Regarding `CC(=O)c1ccc2ccccc2c1`, the result was inactive.
Take `C[C@]12CC[C@@H]3c4ccc(O)cc4CC[C@H]3[C@@H]1CC[C@@H]2O`: the half-maximal activity concentration (AC50) was 4.37 µM (active).
Still for that read-out and setting: with `O=c1cc(-c2ccc(O)cc2)oc2cc(O)cc(O)c12` the figure was 8.73 µM (active).
Turning to `CC(C)(C)c1cccc(O)c1`, the outcome was inactive.
